Bioassay records as filed in PubChem BioAssay.
TTR transcr act: increases transthyretin transcription; SH-SY5Y TTR promoter Gaussia luciferase, luminescence; 100% = recombinant luciferase protein wells; activation, % at 16.7 µM; 92,000 tested, 1.3% active; AID 1117267;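 active = activation above the mean of all tested compounds plus 3 SD, cut at about 9.5% in these data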;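 note: cells exposed to compounds for one day before reading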
TTR inh HuH7: HuH7 TTR transcription inhibition, counter-screen; shares compounds with TTR transcr act; HuH7 TTR promoter-Gaussia luciferase reporter, luminescence; inhibition, % at 16.7 µM; 1,100 tested, 4% active;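 active = average inhibition above the solvent-only control wells' mean plus 3 SD, cut at about 15% in these data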;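 note: inhibitors lower well luminescence so higher value means more inhibition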
TTR up confirm: human TTR transcription activation, confirmation | shares compounds with TTR transcr act | SHSY5Y TTR promoter Gaussia luciferase, luminescence; 100% = purified Lucia enzyme wells, no cells | activation, % at 16.7 µM | 1,100 tested, under 10 active | AID 1117280;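 active = mean activation above a set limit taken from the earlier primary screen, cut at about 11% in these data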
Hits are given with their value. The entries come from a sample that favours hits as a whole.

Screening COc1cccc(OCc2cc(C(=O)N3CCN(c4ccccc4O)CC3)no2)c1 returned TTR transcr act 11, TTR inh HuH7 inactive and TTR up confirm inactive.
For CCN1CCN(c2nc(Nc3ccccc3)nc(N)c2[N+](=O)[O-])CC1 the results were TTR transcr act inactive.
Screening CC1CCCN(c2cccc3c2S(=O)(=O)N(Cc2cccc(Cl)c2)[C@@H](C)[C@H](c2ccccc2)O3)C1 (some centres not stated) returned TTR transcr act inactive.
For Cc1cccc(C(=O)c2ccccc2C(=O)O)c1 the results were TTR transcr act 10.7, TTR inh HuH7 inactive and TTR up confirm inactive.
CC(C)c1ccc(NC(=O)COC(=O)COc2ccccc2)cc1 was read as TTR transcr act 10.1, TTR inh HuH7 inactive and TTR up confirm inactive.
Screening CCCSc1nnc(NC(=O)c2ccco2)s1 returned TTR transcr act inactive.
COC(=O)[C@]12C[C@H](CC(=O)NCc3cccc(C(F)(F)F)c3)C(=O)N(CCc3ccc(OC)c(OC)c3)C1=C[C@H](C1CCCC1)O[C@@H]2C was read as TTR transcr act inactive.
For O=C(NNC(=O)c1cc(Cl)ccc1O)c1cccs1 the results were TTR transcr act inactive.
`CN1CCN(NS(=O)(=O)c2cccs2)CC1` gave TTR transcr act inactive.
For O=C(NCCc1ccc(F)cc1)c1ccc(Cl)c(S(=O)(=O)N2CCOCC2)c1 the results were TTR transcr act inactive.
Screening CC(/C=C/c1ccccc1)=N/NC(=O)C(O)c1ccccc1 (configuration not stated) returned TTR transcr act inactive.
O=C(CSc1cccc[n+]1[O-])Nc1ccc(Cl)cc1F was read as TTR transcr act 11, TTR inh HuH7 inactive and TTR up confirm inactive.
Cc1cccc(NC(=O)c2nc[nH]c2C(=O)N[C@@H](C)c2ccccc2)c1 was read as TTR transcr act inactive.
For CC(C)(C)S(=O)N1Cc2ccc(CO)cc2[C@H]1CCO (some centres not stated) the results were TTR transcr act inactive.
For COc1ccc(Cl)cc1NC(=O)c1cc(C2CC2)on1 the results were TTR transcr act inactive.
Screening CSc1ccc(CNCC(O)c2ccccc2)cc1 (configuration not stated) returned TTR transcr act inactive.
Screening CCOc1ccc(/C=N/n2nnnc2N)cc1O returned TTR transcr act inactive.
For C=CCNC(=O)N1CCC(CO)(Cc2ccc(Cl)cc2)CC1 the results were TTR transcr act inactive.
Screening CC[C@]12c3[nH]c4ccc(Cl)cc4c3CCN1C(=O)[C@@H](CC(=O)NCCC1=CCCCC1)C[C@@H]2C(=O)N1CCN(C(=O)c2ccco2)CC1 returned TTR transcr act inactive.
CN(C)C(=S)NC(=O)C12CC3CC(C)(CC(C)(C3)C1)C2 was read as TTR transcr act inactive.
Screening CC(C)(N[C@@H](Cc1ccccc1)C(=O)NCC(c1ccccc1)c1ccccc1)C(=O)NC1CCCCC1 returned TTR transcr act inactive.
COC(=O)[C@@]12CCCCC3=C1N(CCC3)C(=O)[C@H]2CC(=O)NCC1CCCCC1 was read as TTR transcr act inactive.
O=C(Cc1ccc(Br)cc1)Nc1ccc(Cl)cc1 was read as TTR transcr act inactive.
`COc1ccc(N(CC(=O)Nc2c(C)n(C)n(-c3ccccc3)c2=O)S(=O)(=O)c2ccc(F)cc2)cc1` gave TTR transcr act inactive.
`c1ccc2oc(-c3ccc(Nc4nc(N5CCOCC5)nc(N5CCOCC5)n4)cc3)nc2c1` gave TTR transcr act 10, TTR inh HuH7 inactive and TTR up confirm inactive.
Screening Cc1cc(C)cc(-c2c(C(=O)c3ccccc3)[nH]c(N)c2C(=O)NCCc2c[nH]c3ccccc23)c1 returned TTR transcr act inactive.
CC(C)(C)c1ccc(CN2C(=O)CSC2=O)cc1 was read as TTR transcr act inactive.
C/C=C/c1cccc(-c2nc(C(=O)NC3CCC3)cc3c2[C@@H](CCO)N(S(=O)C(C)(C)C)C3)c1 (some centres not stated) was read as TTR transcr act inactive.
Screening Cc1noc(C)c1C(=O)Nc1ccc(C#N)cc1 returned TTR transcr act inactive.
`O=C1CCCC2=C1C1(CCCC1)N=C(Nc1nc3cc(Br)ccc3o1)N2` gave TTR transcr act inactive.
For COC(=O)c1ccc(CSc2nc3ccccc3s2)o1 the results were TTR transcr act inactive.
`Cc1cc(C)n(CC(=O)NNC(=O)c2ccc(S(C)(=O)=O)cc2)n1` gave TTR transcr act inactive.
`Cc1ccc(C)c(N2CCN(C(c3ccccc3)c3nnnn3C(C)(C)C)CC2)c1` (configuration not stated) gave TTR transcr act inactive.
CSc1cc(C)c(OCC(=O)Nc2c(C)nn(C)c2C)c(C)c1 was read as TTR transcr act inactive.
Screening Cc1nc(-c2ccc(C#N)cc2)cs1 returned TTR transcr act inactive.
`CCOc1ccc(Oc2nc(NCC(C)C)nc(N(C)C)n2)nn1` gave TTR transcr act inactive.
For CCOC(=O)N/N=C/c1ccc(F)cc1F the results were TTR transcr act 26, TTR inh HuH7 inactive and TTR up confirm inactive.
`Cc1c(Br)c(C(F)(F)F)nn1CC(=O)NCc1ccco1` gave TTR transcr act inactive.
CCOC(=O)CSc1nnc(-c2ccc(OC)cc2)n1CC was read as TTR transcr act inactive.
For COc1cccc(C2CC(=O)Nc3n[nH]c(-c4ccccc4)c32)c1OC (configuration not stated) the results were TTR transcr act inactive.
`CN(C)S(=O)(=O)c1cc(NC(=O)CSc2cccc[n+]2[O-])ccc1Cl` gave TTR transcr act inactive.
`CC(C(=O)Nc1ccc(C#N)cc1)N(C)CC(=O)Nc1cccc(F)c1` (configuration not stated) gave TTR transcr act 9.9, TTR inh HuH7 inactive and TTR up confirm inactive.
`COc1cc(OC)c(C2C(C#N)=C(C)NC(C)=C2C#N)c(C(=O)O)c1` gave TTR transcr act 30, TTR inh HuH7 inactive and TTR up confirm inactive.
For CCc1c(C)n([O-])c2c([n+]1=O)CCC2 the results were TTR transcr act 12, TTR inh HuH7 inactive and TTR up confirm inactive.
For C[C@@H]1CCCN1c1cccc2c1S(=O)(=O)N1CC[C@H](C1)O2 the results were TTR transcr act inactive.
`Cc1ccc(C)c(SCC(=O)NNC(=O)c2csc(N3CCOCC3)n2)c1` gave TTR transcr act 30.9, TTR inh HuH7 inactive and TTR up confirm inactive.
`COc1ccc(C(=O)c2[nH]c(N)c(C(=O)NCCc3c[nH]c4ccccc34)c2-c2ccc(OC)c(OC)c2)cc1` gave TTR transcr act inactive.
O=C(NCCC(=O)N1CCC2(CC1)NCCc1[nH]cnc12)c1ccc(Br)cc1 was read as TTR transcr act inactive.
For O=[N+]([O-])c1ccc(NC(=S)N2CCN(c3ccc(F)cc3)CC2)cc1 the results were TTR transcr act inactive.
For Cc1sc2ncnc(NCCCN3CCCC3=O)c2c1C the results were TTR transcr act inactive.
Screening CCS(=O)(=O)Nc1ccc2c(c1)C(=O)N(C)[C@@H]1CC[C@H](CC(=O)NCCCN3CCOCC3)O[C@H]1CO2 returned TTR transcr act inactive.
Screening CC12CC3(C)CC(C)(C1)CC(C(=O)NC(=S)N1CCOCC1)(C2)C3 returned TTR transcr act inactive.
`CN(C)C=Nc1nonc1-c1ccccc1` gave TTR transcr act 11, TTR inh HuH7 inactive and TTR up confirm inactive.
For CCN(CC)C1CCN(Cc2c(C(=O)N3CCCCCCC3)nc3ccc(Cl)cn23)C1 (configuration not stated) the results were TTR transcr act inactive.
